In assay [1] the target is Calcium and integrin-binding protein 1 (Homo sapiens) (UniProt Q99828). Put plainly: Primary qHTS for Identification of Calcium Integrin Binding Protein 1 (CIB1) Competitor (AID 1508620).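 Also: GST tagged CIB1 binding a fluorescein labelled alphaIIb integrin peptide tracer; top concentration of the series differs between compounds; % is scaled to controls: 0 for no effect and ±100 for the full control effect.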 An outline of the steps:
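Fluorescence polarization competition: CIB1-GST (1 uM final) preincubated with compound 15 min at room temperature, then FITC-labeled alphaIIb peptide (100 nM final) added for another 15 min. Polarization read at Ex 480/Em 540.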

The nature of assay [2]: Primary qHTS for inhibitors of nuclear receptor binding SET domain protein 2 (NSD2) in an RCH-ACV wild type WT cells (2C) (AID 1645877). Also: nearly all actives have a fitted effect of over 70% in size. Also: potency is read from the fitted curve at half-maximal effect. As to activity change, negative = cell killing: % is scaled to controls: 0 for no effect and ±100 for the full control effect.
Assay [3] in a line: Primary qHTS for inhibitors of nuclear receptor binding SET domain protein 2 (NSD2) in an isogenic RCH-ACV NSD2 p.E1099K mutant (9B) (AID 1645876). Also: nearly all actives have a fitted effect of over 70% in size. As to activity change, negative = viability loss: % is scaled to controls: 0 for no effect and ±100 for the full control effect.
For assay [4], the target named is Catechol O-methyltransferase (Homo sapiens) (UniProt P21964). Briefly: Confirmatory Screen for Target Class Profiling of Small Molecule Inhibitors of Methyltransferases (AID 1745852). As to activity change, negative = inhibition: % is scaled to controls: 0 for no effect and ±100 for the full control effect. The following applies: MTase-Glo luminescence, SAH detection, recombinant enzyme; measured here: COMT max response; stronger effect = lower value.
Assay [5] deals with Guanidinoacetate N-methyltransferase (Homo sapiens) (UniProt Q14353). The description is as above. The settings on record: MTase-Glo luminescence, SAH detection, recombinant enzyme; activity change, negative = inhibition: at 57.3 µM (top of the series) unless noted.
Assay [6] concerns the target Nicotinamide N-methyltransferase (Homo sapiens) (UniProt P40261). Described as above. The settings on record: MTase-Glo luminescence, SAH detection, recombinant enzyme; measured here: NNMT max response; stronger effect = lower value.
For assay [7], the target named is Phenylethanolamine N-methyltransferase (Homo sapiens) (UniProt P11086). The description is as above. The following applies: MTase-Glo luminescence, SAH detection, recombinant enzyme; measured here: PNMT max response; stronger effect = lower value.
For assay [8], the target named is Rap guanine nucleotide exchange factor 3 (Homo sapiens) (UniProt O95398). Put plainly: Confirmatory qHTS for antagonist of cAMP-regulated guanine nucleotide exchange factor 3 (EPAC1) (AID 1645880). Also: potency is read from the fitted curve at half-maximal effect; nearly all actives have a fitted effect of over 55% in size. The following applies: EPAC1 Rap1B-BODIPY-GDP exchange, fluorescence. An outline of the steps:
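Released BODIPY-GDP fluoresces less than Rap1-bound BODIPY-GDP; the signal is followed at 480/540 nm at 5-min intervals over 30 min, after 5 min at room temperature. Reactions contain 100 nM EPAC1, 250 nM RAP1B-BODIPY-GDP and 50 uM GDP; results are normalized to ATA and DMSO.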

The target is the same in assay [9]. Briefly: Confirmatory qHTS for agonist of cAMP-regulated guanine nucleotide exchange factor 3 (EPAC1) (AID 1645881).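 Also: EPAC1 catalysed release of BODIPY-GDP from Rap1B seen as fluorescence loss; 100% = effect of cAMP agonist control; nearly all actives have a fitted effect of over 75% in size.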
For assay [10], the target named is Rap guanine nucleotide exchange factor 4 (Homo sapiens) (UniProt Q8WZA2). Put plainly: Confirmatory qHTS for agonist of cAMP-regulated guanine nucleotide exchange factor 4 (EPAC2) (AID 1645884).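 Also: nucleotide exchange releases bodipy-GDP from Rap1 and this lowers its fluorescence; % is scaled to controls: 0 for no effect and ±100 for the full control effect; nearly all actives have a fitted effect of over 65% in size.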
Assay [11] has the same target. Put plainly: Confirmatory qHTS for antagonist of cAMP-regulated guanine nucleotide exchange factor 4 (EPAC2) (AID 1645885). Also: % is scaled to controls: 0 for no effect and ±100 for the full control effect; nearly all actives have a fitted effect of over 25% in size. The following applies: outcome: dose series up to 114 µM.
In assay [12] the target is Rap guanine nucleotide exchange factor 3 (Homo sapiens) (UniProt O95398). Put plainly: Counterscreen qHTS for antagonist of cAMP-regulated guanine nucleotide exchange factor 3 (EPAC1) (AID 1645888). Also: % of control where 0% means no effect. An outline of the steps: (§1)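 Measured: fluorescence of BODIPY-GDP bound to Rap1B, which falls as exchange proceeds. Conditions include 50 uM competing GDP, 5 and 30 min reads, and a later cAMP challenge for antagonist detection.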

Assay [13] shares this target. Put plainly: Counterscreen qHTS for agonist of cAMP-regulated guanine nucleotide exchange factor 3 (EPAC1) (AID 1645889). Also: % of control where 0% means no effect; nearly all actives have a fitted effect of over 40% in size. An outline of the steps:
as §1

The target in assay [14] is Cytochrome P450 2C9 (Homo sapiens) (UniProt P11712). Put plainly: Cytochrome P450 family 2 subfamily C member 9 (CYP2C9) small molecule antagonists: luciferase biochemical (cell-free) qHTS assay (AID 1645842; active = well fitted curve in the direction sought with a large enough effect in the repeat runs; an effect the other way counts as inactive or inconclusive; also: potency is read from the fitted curve at half-maximal effect; nearly all actives have a fitted effect of over 55% in size). An outline of the steps:
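P450-Glo CYP2C9 system: proluciferin substrate with enzyme in mix containing 0.4% BSA, 10 min at room temperature, then NADPH regeneration solution added and incubated 1 h at 37C. Detection reagent stopped reaction; luminescence read after 20 min as RLU.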

Assay [15] can be described thus: Viability counterscreen for antagonist of constitutive androstane receptor (CAR) against the NCATS DSHEA and TCM libraries (AID 1794837).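 Also: compound exposure lasted 24 h before viability reading; 0% is about no effect.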 The procedure, abridged: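 Cell viability, CellTiter-Fluor, Ex/Em 405/540 nm, 1 h at 37C. HepG2-CYP2B6-hCAR, 2,500 cells/well; cpds + CITCO 48 uM final (antagonist mode), 24 h, 37C/5% CO2.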

These results are taken from PubChem BioAssay (NCATS).

Inconclusive results are not listed. Activity calls are given as the source filed them. Unless noted, calls follow the shape of the dose curve; as a rule, active = well fitted curve in the direction sought with a large enough effect; inconclusive = small, poorly fitted or top-dose-only effect, or another doubt; inactive = no such curve, though single readings can be large; an effect the other way counts as inactive or inconclusive.

Chain of Calcium and integrin-binding protein 1 (Homo sapiens) (Q99828 whole entry, looked up): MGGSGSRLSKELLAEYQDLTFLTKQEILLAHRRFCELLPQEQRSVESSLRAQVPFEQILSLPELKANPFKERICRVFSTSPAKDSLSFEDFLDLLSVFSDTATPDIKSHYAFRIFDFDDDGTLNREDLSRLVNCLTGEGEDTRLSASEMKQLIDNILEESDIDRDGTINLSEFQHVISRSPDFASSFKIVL
Chain of Catechol O-methyltransferase (Homo sapiens) (P21964 whole entry, looked up): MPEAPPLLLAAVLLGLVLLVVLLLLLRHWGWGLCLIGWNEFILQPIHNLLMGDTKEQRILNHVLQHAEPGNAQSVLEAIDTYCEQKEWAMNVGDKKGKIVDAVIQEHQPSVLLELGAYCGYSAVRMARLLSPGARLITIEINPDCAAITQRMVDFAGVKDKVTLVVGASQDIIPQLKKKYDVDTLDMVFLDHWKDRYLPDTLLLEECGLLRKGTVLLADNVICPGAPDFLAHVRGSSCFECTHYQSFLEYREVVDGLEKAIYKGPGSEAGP
Chain of Rap guanine nucleotide exchange factor 3 (Homo sapiens) (O95398 whole entry, looked up): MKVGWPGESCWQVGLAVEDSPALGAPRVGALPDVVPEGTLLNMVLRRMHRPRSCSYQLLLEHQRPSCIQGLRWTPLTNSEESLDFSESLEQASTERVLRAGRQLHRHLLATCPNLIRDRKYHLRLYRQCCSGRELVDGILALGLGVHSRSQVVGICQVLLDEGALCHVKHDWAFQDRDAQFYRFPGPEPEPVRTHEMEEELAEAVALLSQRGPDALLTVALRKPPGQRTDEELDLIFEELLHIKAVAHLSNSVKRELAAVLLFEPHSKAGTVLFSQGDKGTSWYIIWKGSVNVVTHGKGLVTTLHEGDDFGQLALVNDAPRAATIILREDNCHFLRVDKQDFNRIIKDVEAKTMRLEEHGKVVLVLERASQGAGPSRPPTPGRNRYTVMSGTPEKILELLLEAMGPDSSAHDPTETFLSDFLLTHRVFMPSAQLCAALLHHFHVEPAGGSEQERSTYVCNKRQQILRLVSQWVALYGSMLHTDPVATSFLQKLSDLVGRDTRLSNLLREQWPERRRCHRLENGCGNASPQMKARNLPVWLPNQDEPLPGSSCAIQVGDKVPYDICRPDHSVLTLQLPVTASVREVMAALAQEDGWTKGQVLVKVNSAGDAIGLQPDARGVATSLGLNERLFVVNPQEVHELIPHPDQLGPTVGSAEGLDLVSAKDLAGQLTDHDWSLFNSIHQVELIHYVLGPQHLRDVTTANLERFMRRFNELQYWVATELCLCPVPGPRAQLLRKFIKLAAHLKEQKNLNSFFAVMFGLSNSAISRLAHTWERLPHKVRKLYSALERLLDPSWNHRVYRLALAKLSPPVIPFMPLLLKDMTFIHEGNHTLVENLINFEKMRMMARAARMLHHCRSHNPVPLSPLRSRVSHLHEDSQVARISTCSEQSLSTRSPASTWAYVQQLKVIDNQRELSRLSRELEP
Chain of Nicotinamide N-methyltransferase (Homo sapiens) (P40261 whole entry, looked up): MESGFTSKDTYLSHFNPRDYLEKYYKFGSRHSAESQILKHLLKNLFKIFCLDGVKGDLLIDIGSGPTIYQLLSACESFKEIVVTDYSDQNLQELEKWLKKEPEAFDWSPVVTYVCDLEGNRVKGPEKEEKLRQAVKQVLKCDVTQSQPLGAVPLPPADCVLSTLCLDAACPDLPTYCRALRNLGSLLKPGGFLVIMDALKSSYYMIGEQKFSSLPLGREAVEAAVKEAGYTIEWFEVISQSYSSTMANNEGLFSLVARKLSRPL
Chain of Phenylethanolamine N-methyltransferase (Homo sapiens) (P11086 whole entry, looked up): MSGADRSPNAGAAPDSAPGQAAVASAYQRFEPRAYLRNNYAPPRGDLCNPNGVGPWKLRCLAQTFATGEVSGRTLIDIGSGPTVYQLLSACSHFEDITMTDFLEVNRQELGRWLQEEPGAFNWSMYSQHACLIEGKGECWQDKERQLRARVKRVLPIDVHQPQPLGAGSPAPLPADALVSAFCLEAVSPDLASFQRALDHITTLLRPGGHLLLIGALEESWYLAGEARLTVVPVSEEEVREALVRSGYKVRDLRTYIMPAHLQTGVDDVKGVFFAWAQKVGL
Chain of Rap guanine nucleotide exchange factor 4 (Homo sapiens) (Q8WZA2 whole entry, looked up): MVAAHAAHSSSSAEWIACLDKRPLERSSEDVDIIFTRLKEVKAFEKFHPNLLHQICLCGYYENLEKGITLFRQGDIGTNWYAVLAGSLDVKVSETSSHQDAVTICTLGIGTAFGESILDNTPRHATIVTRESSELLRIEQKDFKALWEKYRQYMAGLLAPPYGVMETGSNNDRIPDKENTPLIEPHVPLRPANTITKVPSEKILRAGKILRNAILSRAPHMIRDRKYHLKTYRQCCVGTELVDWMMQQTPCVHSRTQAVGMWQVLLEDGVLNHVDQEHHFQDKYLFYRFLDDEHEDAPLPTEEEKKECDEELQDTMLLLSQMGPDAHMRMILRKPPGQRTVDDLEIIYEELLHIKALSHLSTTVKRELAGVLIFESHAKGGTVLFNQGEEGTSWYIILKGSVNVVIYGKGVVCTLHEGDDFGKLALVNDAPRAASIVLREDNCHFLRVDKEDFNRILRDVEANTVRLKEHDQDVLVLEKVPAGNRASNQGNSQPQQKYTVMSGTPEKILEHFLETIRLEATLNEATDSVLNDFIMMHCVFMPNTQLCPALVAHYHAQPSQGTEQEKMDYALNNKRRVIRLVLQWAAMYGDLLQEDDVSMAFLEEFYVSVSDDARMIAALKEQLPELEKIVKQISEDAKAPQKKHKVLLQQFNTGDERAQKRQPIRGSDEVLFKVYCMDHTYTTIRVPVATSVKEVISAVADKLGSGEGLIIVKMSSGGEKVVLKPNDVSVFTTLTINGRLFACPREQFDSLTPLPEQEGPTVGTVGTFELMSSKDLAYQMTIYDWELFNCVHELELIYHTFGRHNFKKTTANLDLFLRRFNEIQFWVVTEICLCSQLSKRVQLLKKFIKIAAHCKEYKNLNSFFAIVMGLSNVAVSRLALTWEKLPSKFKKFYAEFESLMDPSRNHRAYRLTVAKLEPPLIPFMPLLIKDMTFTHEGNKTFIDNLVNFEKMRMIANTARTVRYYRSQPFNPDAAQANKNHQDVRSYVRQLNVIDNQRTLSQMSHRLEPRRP
Chain of Cytochrome P450 2C9 (Homo sapiens) (P11712 whole entry, looked up): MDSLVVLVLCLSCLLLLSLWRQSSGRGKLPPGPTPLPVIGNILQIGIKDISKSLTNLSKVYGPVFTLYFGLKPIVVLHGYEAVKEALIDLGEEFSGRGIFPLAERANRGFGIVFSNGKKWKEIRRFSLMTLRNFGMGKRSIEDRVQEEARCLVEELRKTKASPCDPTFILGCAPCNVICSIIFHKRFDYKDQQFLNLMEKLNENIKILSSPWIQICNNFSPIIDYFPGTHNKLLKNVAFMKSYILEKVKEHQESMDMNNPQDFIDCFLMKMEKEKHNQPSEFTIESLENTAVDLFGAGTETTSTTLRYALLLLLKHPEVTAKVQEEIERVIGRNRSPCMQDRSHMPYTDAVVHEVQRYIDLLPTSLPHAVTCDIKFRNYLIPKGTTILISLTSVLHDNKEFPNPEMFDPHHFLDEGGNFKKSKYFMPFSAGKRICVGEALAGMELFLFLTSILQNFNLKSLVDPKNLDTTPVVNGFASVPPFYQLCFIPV

For the compound `OC[C@H]1O[C@@H](Oc2cc(O)cc(-c3cc4ccc(O[C@@H]5O[C@H](CO)[C@@H](O)[C@H](O)[C@H]5O)cc4o3)c2)[C@H](O)[C@@H](O)[C@@H]1O`, the Potency result in assay [1] and in assay [2] was “inactive” each time.

In the case of `COc1cc(/C=C/C(=O)OCC2OC(OC3(CO)OC(CO)C(O)C3O)C(O)C(O)C2O)ccc1O` (stereo unspecified), the Potency result in assay [1], in assay [3] and in [2] was “inactive” in each case. The activity in assay [4] was -68.2%; in assay [6] it was -1.16%; in [7], 3.04%. Besides, the activity change, negative = inhibition in assay [5] is -1.33% [at 29.8 µM].

Consider `Cc1ccc([C@@H]2CC=C(C(=O)O)[C@H](c3ccc(C(C)(C)C)cc3)N2S(=O)(=O)c2ccc(C)cc2)cc1`, for which the Potency result in [1] was “inactive”. In addition, the Potency in [8] is 50.1 µM (active). Moreover, the outcome in [9] and in [11] was “inactive” in each case. For the same compound, the activation was 5.81% [at 17.1 µM] (inactive) in assay [10] and 14.8% [at 30.8 µM] (inactive) in assay [13]. Besides, the activity change, negative = inhibition in assay [12] is -12.2% [at 30.8 µM] (inactive).

Regarding `COc1cc(Nc2ccc([N+](=O)[O-])cc2C(=O)O)cc2ccccc12`, the Potency in [14] is 6.74 µM (active). Also, the Potency entry in assay [3] and in [2] was “inactive” in each case.

As to `COC(=O)/C=C/c1ccc(O[C@@H]2O[C@H](CO)[C@@H](O)[C@H](O)[C@H]2O)cc1`, in assay [1], the Potency entry is “inactive”. Besides, the Potency in [2] was 8.01 µM (active).

Turning to `CC(=O)O[C@@H]1C[C@@H](C)[C@](O)(CCC2=CC(=O)OC2)[C@@]2(C)CCCC(C)(C)C12` (stereo partly specified), the Potency result in assay [1] is “inactive”. Besides, the outcome in assay [15] was “inactive”.

As to `CC1CC2(O)OC(=O)C3=C2C(CCC3)[C@@]12C[C@@H](c1ccoc1)OC2=O` (stereo partly specified), the Potency entry in assay [3] and in [2] was “inactive” throughout.

Consider `C[C@@H]1O[C@@H](O[C@H]2[C@H](O[C@H]3[C@H](O[C@H]4CC[C@@]5(C)C(CC[C@]6(C)C5CC=C5[C@@H]7CC(C)(C)CC(=O)[C@]7(C)CC[C@]56C)[C@@]4(C)CO)O[C@H](C(=O)O)[C@@H](O)[C@@H]3O)O[C@H](CO)[C@H](O)[C@@H]2O)[C@H](O)[C@H](O)[C@H]1O` (stereo partly specified), for which the outcome in assay [3] and in [2] was “inactive [at 9.23 µM]” throughout.

Take `Cc1ccc(C)c(S(=O)(=O)n2cnc3ccccc32)c1`: the Potency result in assay [3] and in [2] was “inactive” throughout.

`CCC(=O)OCC(=O)[C@@]1(OC(=O)CC)[C@@H](C)C[C@H]2[C@@H]3CCC4=CC(=O)C=C[C@]4(C)[C@@]3(F)[C@@H](O)C[C@@]21C`: the Potency in [2] was 0.0073 µM (active).

Regarding `CCC(C)/C=C(C)/C=C/C1=CC2=C(Cl)C(=O)C(C)(OC(C)=O)C(=O)C2=CN1CCCCC(N)C(=O)O` (stereo unspecified), the Potency result in assay [3] and in [2] was “inactive” in each case.

As to `O=C(O)CCc1ccc(NCc2cccc3c2CCCN3CCOc2ccccc2)cc1F`, the Potency result in [3] and in assay [2] was “inactive” each time. Besides, the activity is -3.27% in [4], -32.3% in [6] and -5.97% in assay [7]. Moreover, the activity change, negative = inhibition in [5] is -0.799%.

As for `O=C(O)CC1(O)C(=O)Nc2ccccc21` (stereo unspecified), the Potency entry in assay [3] and in assay [2] was “inactive” in each case. The activity is 0% in assay [4], 4.18% in assay [6] and -0.0725% in assay [7]. For the same compound, in [5], the activity change, negative = inhibition was 0% [at 85.7 µM].

Turning to `NC1Nc2ccccc2C1(N)CC1NC(=O)C(Cc2ccccc2)NC(=O)C(Cc2ccccc2)NC1=O` (stereo unspecified), the Potency entry in assay [3] and in [2] was “inactive” throughout.

For `C=C[C@@](C)(CCC=C(C)C)O[C@@H]1O[C@H](CO[C@@H]2OC[C@H](O)[C@H](O)[C@H]2O)[C@@H](O)[C@H](O)[C@H]1O`, the Potency entry in [3] and in [2] was “inactive” each time.

Consider `CC(CCc1ccc(O)cc1)O[C@@H]1O[C@H](CO[C@@H]2OC(CO)[C@H](O)[C@H]2O)[C@@H](O)[C@H](O)[C@H]1O` (stereo partly specified), for which the Potency result in [3] and in [2] was “inactive” each time.

On to `C=CC(C)(O)CC/C=C(\C)C(=O)O[C@@H]1[C@@H](O)[C@H](OC(C)(C=C)CC/C=C(\C)C(=O)O[C@@H]2O[C@H](CO)[C@@H](O)[C@H](O)[C@H]2O)O[C@H](CO)[C@H]1OC(=O)/C(C)=C/CCC(C)(O)C=C` (stereo partly specified), for which the activity change, negative = viability loss in assay [3] was -6.17% [at 9.23 µM] (inactive). In assay [2], the activity change, negative = cell killing was -2.41% [at 9.23 µM] (inactive).

For `COc1c(C)c(OCC(O)C(C)(C)O)cc2c1CNC2=O` (stereo unspecified), the Potency result in assay [3] and in assay [2] was “inactive” throughout.

With `C/C=C(\C)C(=O)O[C@H]1C=CC(=O)O[C@H]1/C=C/[C@H](O)[C@@H](C)O`, the Potency in assay [2] was 23 µM (active).

Take `CC(=O)c1c(C)cccc1O[C@@H]1O[C@H](CO)[C@@H](O)[C@H](O)[C@H]1O`: the Potency entry in assay [3] and in assay [2] was “inactive” in each case. For the same compound, the activity is -68.9% in [4], -4.15% in assay [6] and -3.91% in assay [7]. The activity change, negative = inhibition in [5] is -2.96%.
